Hit rate of the full screen: of about 190,000 compounds, about 4,100 (2.2%) were called active. This is one part of a sample in which actives are shown more often than they occur. Unmarked numbers belong to inactive results.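 How the source made its calls: active means thallium flux slope and its plate-corrected score both differing from the plate sample mean at a set confidence after two filtering rounds, in either direction; inactive means the rest.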

Sequence of Solute carrier family 12 member 5 (Homo sapiens) (Q9H2X9 whole entry, looked up): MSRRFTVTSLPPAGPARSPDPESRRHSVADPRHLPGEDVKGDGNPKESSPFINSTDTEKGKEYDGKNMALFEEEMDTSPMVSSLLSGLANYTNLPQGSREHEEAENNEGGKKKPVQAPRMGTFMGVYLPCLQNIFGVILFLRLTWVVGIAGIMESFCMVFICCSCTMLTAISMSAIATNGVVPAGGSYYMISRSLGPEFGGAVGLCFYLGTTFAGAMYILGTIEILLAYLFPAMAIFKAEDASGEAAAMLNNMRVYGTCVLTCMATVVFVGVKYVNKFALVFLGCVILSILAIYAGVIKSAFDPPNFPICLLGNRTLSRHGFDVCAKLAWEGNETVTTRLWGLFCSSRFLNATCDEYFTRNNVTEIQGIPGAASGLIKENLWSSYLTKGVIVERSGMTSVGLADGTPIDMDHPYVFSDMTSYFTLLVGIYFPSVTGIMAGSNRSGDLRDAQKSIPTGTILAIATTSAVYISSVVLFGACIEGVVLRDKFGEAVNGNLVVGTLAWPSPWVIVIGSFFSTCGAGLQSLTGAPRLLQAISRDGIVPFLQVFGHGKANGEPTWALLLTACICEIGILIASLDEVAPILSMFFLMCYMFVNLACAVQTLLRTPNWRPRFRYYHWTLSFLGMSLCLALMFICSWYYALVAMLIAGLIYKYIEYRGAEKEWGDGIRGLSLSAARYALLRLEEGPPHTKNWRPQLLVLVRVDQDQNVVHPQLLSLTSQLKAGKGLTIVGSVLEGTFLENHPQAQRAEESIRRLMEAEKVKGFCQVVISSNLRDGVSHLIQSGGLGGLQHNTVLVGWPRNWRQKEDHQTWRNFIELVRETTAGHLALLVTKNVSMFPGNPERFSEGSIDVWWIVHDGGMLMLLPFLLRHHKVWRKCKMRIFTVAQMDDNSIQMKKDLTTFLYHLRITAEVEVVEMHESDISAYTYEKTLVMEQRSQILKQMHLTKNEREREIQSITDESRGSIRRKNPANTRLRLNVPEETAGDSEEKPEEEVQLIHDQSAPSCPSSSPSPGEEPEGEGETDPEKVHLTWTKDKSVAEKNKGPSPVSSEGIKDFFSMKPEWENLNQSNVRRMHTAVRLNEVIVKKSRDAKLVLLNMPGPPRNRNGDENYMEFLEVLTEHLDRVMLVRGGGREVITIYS

This assay addresses Solute carrier family 12 member 5 (Homo sapiens) (UniProt Q9H2X9). Kind of assay: KCC2 cotransporter modulators, thallium flux, primary screen, cell-based, HEK293 KCC2, FluoZin-2 fluorescence, MLSMR (AID 1456).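 Further: slope of fluorescence scaled to starting intensity during 10 to 20 s after thallium.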 The following applies: KCC2 cells, thallium flux FluoZin-2 fluorescence; at 10 µM.
Turning to `CCN(CC)CCCSc1nc2ccccc2s1`, the B-score of Tl+ flux slope (higher = more flux/activation; lower = inhibition) was -0.568. For the compound `O=c1c2ccccc2[nH]c(=S)n1CCN1CCC(=C(c2ccc(F)cc2)c2ccc(F)cc2)CC1`, the B-score of Tl+ flux slope (higher = more flux/activation; lower = inhibition) is 8.36 (active).

Turning to `COc1ccc(CCNS(=O)(=O)c2cccc3cccnc23)cc1OC`, the B-score of Tl+ flux slope (higher = more flux/activation; lower = inhibition) was -0.941. Turning to `CCC1=C/C(=C\c2ccc3c(c2)OCO3)C(=O)S1`, the B-score of Tl+ flux slope (higher = more flux/activation; lower = inhibition) was -8.87 (active).

Turning to `N#CCc1ccc(OC(=O)c2cccnc2)cc1`, the B-score of Tl+ flux slope (higher = more flux/activation; lower = inhibition) is 0.815. For the compound `CCOC(=O)c1c(NC(=O)C2(C)Cc3ccccc3C(=O)O2)sc2c1CCCC2` (stereo not given), the B-score of Tl+ flux slope (higher = more flux/activation; lower = inhibition) is 1.05. To `C=CCNC(=O)CSc1nc2scc(-c3ccco3)c2c(=O)n1CC=C` belongs -0.677; to `COc1ccc2nc(NC(=O)NC3CCCCC3)sc2c1`, -1.35; to `O=C(COC(=O)c1ccccc1SCC(=O)NC1CCCCC1)NC1CCCCC1`, 0.427.

In the case of `CN(C)c1cc(-c2ccc(F)cc2)oc(=O)c1Cl`, the B-score of Tl+ flux slope (higher = more flux/activation; lower = inhibition) was 0.0271.

For the compound `CN(C(=O)CSc1nnc(-c2c[nH]c3ccccc23)o1)C1CCS(=O)(=O)C1` (stereo not given), the B-score of Tl+ flux slope (higher = more flux/activation; lower = inhibition) was -0.897. In the case of `CC1CCCN(S(=O)(=O)c2ccc(C(=O)Nc3nnc(-c4ccncc4)o3)cc2)C1` (stereo not given) it was -0.0172. In the case of `CCc1ccc2nc3sc(C(=O)Nc4nnc(CC)s4)c(N)c3cc2c1`, the B-score of Tl+ flux slope (higher = more flux/activation; lower = inhibition) was -4.25 (active). To `COc1ccc(NS(=O)(=O)c2ccc(N3CCOCC3)c(NC(=O)c3ccccc3Br)c2)cc1` belongs -1.53; to `O=C(CSc1nnc(-c2c[nH]c3ccccc23)o1)c1ccccc1`, 0.154. For `O=C(CSc1nnc(-c2cccs2)n1Cc1ccco1)c1ccc2c(c1)OCO2`, the B-score of Tl+ flux slope (higher = more flux/activation; lower = inhibition) is -2.4. In the case of `O=C(NCCCN1CCOCC1)c1ccc(N2CCCC2)c([N+](=O)[O-])c1` it was -0.0166; in that of `S=c1[nH]nc(-c2ccccc2)n1/N=C/c1c[nH]c2ccccc12`, 0.491; in that of `CS(=O)(=O)N(CC(=O)N1CCN(c2ccc(F)cc2)CC1)C1CCCCC1`, -3.33 (active). To `OCCCC1CCCCN1Cc1nc(Cc2ccccc2Cl)no1` (stereo not given) belongs -0.7; to `O=C(O)c1ccccc1C(=O)Nc1ccccc1[N+](=O)[O-]`, -0.0678. In the case of `COc1ccc(C)cc1S(=O)(=O)Nc1cccc(Cl)c1Cl` it was 2.43 (active).

As to `N/C(=N\OC(=O)Nc1ccccc1)c1ccno1`, the B-score of Tl+ flux slope (higher = more flux/activation; lower = inhibition) was 0.175. On to `O=S(=O)(Nc1ccc(OC(F)(F)F)cc1)c1cccc2nonc12`, for which the B-score of Tl+ flux slope (higher = more flux/activation; lower = inhibition) is -0.299.

Consider `COc1ccc(-c2nc(CS(=O)CC(=O)N3CCc4ccccc4C3)c(C)o2)cc1` (stereo not given), for which the B-score of Tl+ flux slope (higher = more flux/activation; lower = inhibition) is -6.3 (active).

As to `Cc1cc(Nc2ccc(Cl)cc2)nc(N2CCOCC2)n1`, the B-score of Tl+ flux slope (higher = more flux/activation; lower = inhibition) is -1.05.

Regarding `Cc1ccc(NS(=O)(=O)c2ccc(N/N=C/c3ccccc3OCC(=O)O)c([N+](=O)[O-])c2)c(C)c1`, the B-score of Tl+ flux slope (higher = more flux/activation; lower = inhibition) is -0.087. To `COc1ccc(/C=N/NS(=O)(=O)c2ccc(NC(C)=O)cc2)cc1` belongs 0.538; to `Clc1ccc2nc(-c3ccccc3)nc(C(Cl)Cl)c2c1`, 0.642; to `Clc1cccc(N=C2NN=C(c3ccc4c(c3)OCCO4)CS2)c1`, 1.95. In the case of `CCCc1ccc(OCC(=O)NNC(=S)NC(=O)c2ccco2)cc1` it was 28.4 (active); in that of `OCCCNc1nccc(-c2cc(Nc3cccc(Cl)c3)ncn2)n1`, -0.723.

With `CCCNc1c(N)c(=O)c1=O`, the B-score of Tl+ flux slope (higher = more flux/activation; lower = inhibition) was 0.441. To `O=C(CC1C(=O)NCCN1Cc1ccc(-c2ccccc2)cc1)NCC1CCOCC1` (stereo not given) belongs 0.966; to `C#CCNc1ccc(C(=O)OCC)cc1`, 0.0911; to `S=C(NN=C1CCN(Cc2ccccc2)CC1)NC1CCCCC1`, -3.5 (active). In the case of `c1ccc2[nH]c(-c3nc4ccccc4[nH]3)nc2c1` it was 0.179; in that of `COc1ccc(NC(=S)Nc2ccccc2Cl)cn1`, 0.811. To `O=C(c1cc(-c2ccc(O)cc2)on1)N1CCCc2ccccc21` belongs -2.96 (active); to `Cc1ccc(C)c(NC(=O)CCC(=O)NNC(=O)c2cccs2)c1`, -1.3. With `O=c1[nH]c2cccnc2n1-c1ccc([N+](=O)[O-])cc1`, the B-score of Tl+ flux slope (higher = more flux/activation; lower = inhibition) is 1.09. In the case of `CCn1c(=S)[nH]c2sc3c(c2c1=O)CCCCC3` it was 75.1 (active); in that of `C=CCNC(=S)N1CCc2[nH]c3ccccc3c2C1`, -0.783; in that of `Cc1ccc(NC(=S)N/N=C2/CCCc3c(C)cc(C)cc32)cc1`, 0.076. `NNC(=O)c1oc2nc(-c3ccccc3)cc(-c3ccco3)c2c1N`: the B-score of Tl+ flux slope (higher = more flux/activation; lower = inhibition) is 0.0896. For the compound `C/C(=N/NC(=O)CC(=O)N/N=C(\C)c1ccc([N+](=O)[O-])cc1)c1ccc([N+](=O)[O-])cc1`, the B-score of Tl+ flux slope (higher = more flux/activation; lower = inhibition) was -0.738. In the case of `Cn1c(=O)c2c(nc(NCc3ccccc3)n2CC(N)=O)n(C)c1=O` it was 0.178; in that of `NC(=O)c1c(Nc2nc3c(F)cccc3s2)sc2c1CCCC2`, -0.0899. In the case of `S=C(NCc1cccnc1)Nc1ccc(Cl)cc1Cl`, the B-score of Tl+ flux slope (higher = more flux/activation; lower = inhibition) was 0.543. To `COc1ccc(Cl)cc1C(=O)NNC(=S)NC1CCCC1` belongs 0.52.

(Values after PubChem BioAssay AID1456 (Vanderbilt High Throughput Screening Facility, 2008).)
